Values joined by “and” are separate entries in the source; they are usually repeats but may differ in a detail not shown here. Equal values may be shown once. Among all 16,000 compounds or so, about 160 (1%) were called active. About 8% were inconclusive and are not listed. Calls follow the shape of the dose curve; as a rule, active = well fitted activation curve with a large enough effect; inconclusive = small, poorly fitted or top-dose-only effect; inactive = no such curve, though single readings can be large or run the other way. Only a selection was taken, and actives are over-represented in it overall.
biological target: Rap guanine nucleotide exchange factor 3 (Homo sapiens) (UniProt O95398); test: Validation qHTS for agonist of cAMP-regulated guanine nucleotide exchange factor 3 (EPAC1); conditions: EPAC1 Rap1b BODIPY-GDP exchange, fluorescence; max response: stronger effect = higher value, percent of cAMP control response; also: nearly all actives have a fitted effect of over 70% in size
Source text: Assay Provider (PI): Xiaodong Cheng Ph.D.
The University of Texas Medical Branch, […], TX
In multi-cellular eukaryotic organisms, the effects of cAMP are transduced by two ubiquitously-expressed intracellular cAMP receptors, the classic protein kinase A/cAMP-dependent protein kinase (PKA/cAPK) and the more recently discovered exchange protein directly activated by cAMP/cAMP-regulated guanine nucleotide exchange factor (EPAC/cAMP-GEF). Both PKA and EPAC are ubiquitously expressed in all tissues, and an increase in intracellular cAMP levels will lead to the activation of both PKA and EPAC. Therefore, careful dissections of the individual role and relative contribution of EPAC and PKA within the overall cAMP signaling in various model systems are critical for further elucidating the mechanism of cAMP signaling. To date no EPAC-specific antagonists and agonist, as well as isoform-specific agonists have been reported, and developing EPAC-specific pharmacological probes to determine the physiological functions that EPAC play in the overall cAMP-mediated signaling remains a major challenge within the research field. Furthermore, identified regulators of EPAC may lead to new mechanism-based therapeutic strategies specifically targeting the EPAC / cAMP-signaling components as EPAC has been implicated to play important roles in major human pathological conditions such as diabetes, heart disease, and cancer.
This qHTS will be used to screen the Molecular Libraries Small Molecule Repository (MLSMR) as a concentration-titration series using the NCGC unique quantitative screening (qHTS) platform to find activators for EPAC1. In addition, this assay will also be used as a counterscreen for the EPAC2 qHTS. This fluorescent based assay is developed and validated for EPAC1 that measures exchange using EPAC effector Rap1 complex with BODIPY-GDP, a GDP analog with a tethered fluorophores. Activators are identified by monitoring the change in fluorescence signal as the exchanged free BODIPY-GDP has a reduced fluorescence compared to Rap1-bound BODIPY-GDP. Increase in signal (activation) is the desired outcome for the EPAC1 agonist while no activity in this assay is desired for the EPAC2 agonist counterscreen.
[1] de Rooij, J., Zwartkruis, F. J., Verheijen, M. H., Cool, R. H., Nijman, S. M., Wittinghofer, A., and Bos, J.L. (1998) Nature 396, 474-477.
Briefly, three uL of reagents (100 nM EPAC1, 250 nM RAP1B-BODIPY-GDP, 50 uM GDP) were dispensed into a 1536-well Greiner black solid-bottom medium binding assay plate. Controls and test compounds (23 nL) were transferred to the plate via a Kalypsys pin tool equipped with a 1536-pin array. The plates were centrifuged at 1,000 rpm for 15 seconds followed by 5 minute incubation at room temperature. The assay plates were read at 5 minute intervals for 30 minutes in the ViewLux plate reader using 480nm excitation and 540nm emission filters. The results were normalized to the agonist positive control of 6.5 mM cAMP.
% is scaled to controls: 0 for no effect and ±100 for the full control effect; potency is read from the fitted curve at half-maximal effect.

Chain of Rap guanine nucleotide exchange factor 3 (Homo sapiens) (O95398 whole entry, looked up): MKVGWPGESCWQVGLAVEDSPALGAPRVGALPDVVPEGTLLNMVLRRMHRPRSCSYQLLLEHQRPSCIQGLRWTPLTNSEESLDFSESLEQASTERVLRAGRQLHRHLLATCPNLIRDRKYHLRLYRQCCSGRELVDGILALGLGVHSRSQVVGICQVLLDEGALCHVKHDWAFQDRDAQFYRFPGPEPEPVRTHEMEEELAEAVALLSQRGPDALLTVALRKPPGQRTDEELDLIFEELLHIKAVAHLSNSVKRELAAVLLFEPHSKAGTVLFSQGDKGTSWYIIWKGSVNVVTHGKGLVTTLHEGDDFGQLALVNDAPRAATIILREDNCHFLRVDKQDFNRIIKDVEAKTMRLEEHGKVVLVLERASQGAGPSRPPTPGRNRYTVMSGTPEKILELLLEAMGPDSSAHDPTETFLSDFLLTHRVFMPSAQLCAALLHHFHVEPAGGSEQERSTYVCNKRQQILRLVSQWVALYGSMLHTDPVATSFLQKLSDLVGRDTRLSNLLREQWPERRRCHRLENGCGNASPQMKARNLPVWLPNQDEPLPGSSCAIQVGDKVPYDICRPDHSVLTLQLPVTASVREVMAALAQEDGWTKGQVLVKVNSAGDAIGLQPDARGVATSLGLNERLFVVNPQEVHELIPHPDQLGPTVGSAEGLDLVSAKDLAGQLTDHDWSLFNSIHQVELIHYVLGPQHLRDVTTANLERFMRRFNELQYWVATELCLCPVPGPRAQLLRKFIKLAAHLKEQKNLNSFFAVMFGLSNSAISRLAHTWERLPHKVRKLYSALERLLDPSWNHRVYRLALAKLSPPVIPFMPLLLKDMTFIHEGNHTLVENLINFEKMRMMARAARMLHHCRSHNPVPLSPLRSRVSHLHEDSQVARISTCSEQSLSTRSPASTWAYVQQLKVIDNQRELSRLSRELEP

Max response, inactive:
CC(=O)OC1CCC2(O)CC1(C)CCC1C2CC1(C)C (centres undefined) -18.2%
COc1ccccc1CNc1ncncc1-c1cccnc1 -29.8%
COc1ccccc1-c1nc(N2CCN(C)CC2)c2ccccc2n1 -31.8%
O=C(c1cc(C(F)(F)F)cc(C(F)(F)F)c1)N1CCC2(CCCN(Cc3ccncc3)C2)CC1 -115%
C=C1C(=CC=C2CCC[C@]3(C)[C@@H]([C@H](C)C=C[C@H](C)C(C)C)CC[C@@H]23)C[C@@H](O)C[C@@H]1O -167%
O=C(c1ccco1)N1CCC[C@@]2(CCN(Cc3nccs3)C2)C1 -63.4%
CC1CC[C@@]23CCC4(C)[C@@]5(C)CCC6C(C)(C)C(O)CC[C@@]6(C)C5C=C[C@@]4(OC2=O)C3C1C (some centres undefined) -57.5%
CC(N)=NCc1cccc(CN)c1 8.83% and -11.8%
CCNCCCNCCCNCCCNCC -1.46%
COc1ccc(CNc2ncncc2-c2ccccc2OC)c(OC)c1 -21.3%
Cc1ccc(/C(=C/CN2CCCC2)c2ccccn2)cc1 -20.9%
Cc1c(C(=O)NCC2CCCN(C)C2)cnn1-c1nccc(-c2ccco2)n1 (centres undefined) -6.37%
COc1ccc(-c2nc3cnc(OC)nc3n(Cc3ccc(F)cc3)c2=O)cc1 -45.5%
Cc1csc(-c2nc3ccccc3n2C)n1 8.44%
CCN1CCN(C(=O)N[C@@H](C(=O)N[C@@H]2C(=O)N3[C@@H]2SC(C)(C)[C@H]3C(=O)O)c2ccccc2)C(=O)C1=O 15.9%
O=C(Nc1cccc(F)c1)N1CC2(CCN(C(=O)c3cnccn3)CC2)C1 7.33%
COc1cc(C)c(CN2CCc3nnc(C(C)NC(=O)c4cccnc4)n3CC2)cc1C (centres undefined) 12.1%
COCCn1c(=O)c(-c2cc(F)cc(F)c2)nc2cncnc21 -6.52%
COc1cc(=O)n2c(c1C(=O)NC(C)c1ccco1)CCN(C(=O)c1cn3ccc(C)cc3n1)CC2 (centres undefined) -8.43%
Fc1cccc(/C=N\N=C/c2cccc(F)c2)c1 -1.27%
N#C/C(=C\c1ccc(O)c(O)c1)C(N)=O -9.7% and -17.1%
CC(=O)Nc1cc(C(=O)N2CCc3c(Cl)cccc3C2)cc2ncn(CCc3ccccn3)c12 1.17%
O=C(c1cnccn1)N1CCC2(CCN(Cc3cc(C(F)(F)F)cc(C(F)(F)F)c3)CC2)CC1 -66.3%
FC(F)(F)c1ccccc1-c1cc(NCc2ccccc2)ncn1 -105%
O=c1[nH]c(=O)c2nc3ccccc3nc2[nH]1 -1.62% and 3.86%
CN1CCN2c3ccccc3Cc3ccccc3[C@@H]2C1 -0.216%
OCC1CCCN(c2nc3cc4c(cc3cc2CNCc2cccs2)OCO4)C1 (centres undefined) -2.38%
CCOC(=O)N1CCC(N2CCOc3ccc(CN4CCC(O)(c5cccnc5)CC4)cc3C2)CC1 -5.78%
CNc1cc(-c2c(C)noc2C)ncn1 2.2%
O=C(O)CCC(=O)O -16.2%
N[C@@H](C(=O)O)c1ccc(P(=O)(O)O)cc1 -5.54%
COc1ccc(-n2c(=O)c(C)nc3cnc(N4CCOCC4)nc32)cc1 -14.8%
O=C(c1cc2ccccc2o1)N1CCN(Cc2ccccc2)CC1 -2.2%
CCCCCCCCCCCCCCCCO -1.51%
CN(C)c1ccc(CN2CCOc3ccc(CN4CCC(O)(c5cccnc5)CC4)cc3C2)cc1 -6.57%
N#CCCn1c(=O)c(-c2cc(F)cc(F)c2)nc2cnc(Oc3ccccc3)nc21 3.54%
O=C1C[C@H]2C=CCc3cccc(c32)CN1Cc1ccccc1 -26.6%
CN(C)c1ccc(/C=C/c2c3ccccc3nc3ccccc23)cc1 23.9%
FC(F)(F)c1ccccc1-c1nc(-n2ccnc2)c2ccccc2n1 0.971%
Cc1cnc(CNc2ncncc2-c2ccccc2Cl)cn1 13%
Cc1csc(-c2coc3cc(O[C@@H]4O[C@H](CO)[C@@H](O)[C@@H](O)[C@H]4O)ccc3c2=O)n1 -1.66%
N#Cc1ccc[n+](CC(=O)c2ccc(F)cc2)c1 3.1%
CN(Cc1ccco1)c1cc(-c2ccccc2C(F)(F)F)ncn1 17%
CCCCCCCCCCCC(=O)O[C@H](CC(=O)O)C[N+](C)(C)C -21.3%
CN1CCN(c2ncncc2-c2ccc(C(=O)N(C)C)cc2)CC1 -22%
NNc1nnc(Cc2ccncc2)c2ccccc12 17.7%
COCCn1c(=O)c(-c2cccs2)nc2cnc(N3CCN(C)CC3)nc21 9.88%
O=C(c1cc(C(F)(F)F)cc(C(F)(F)F)c1)N1CCC2(CC1)CN(c1ccncc1)C2 12.3%
CS(=O)(=O)N1CCC2(CC1)CN(Cc1ccccc1)C2 -14.5%
O=C(C[n+]1ccncc1)c1ccc2c(c1)CCCC2 -14.9%
Cc1nc2cnc(Nc3ccccc3)nc2n(Cc2ccc(F)cc2)c1=O 15.4%
CC(=O)c1ccc(F)c(-c2cc(C)cc3c2OC(CNC(=O)Cc2c[nH]c4ccccc24)C3)c1 (centres undefined) 24.4%
O=C(c1csnn1)N1CCC2(CCN(Cc3nccs3)CC2)CC1 -44.7%
COc1ccccc1-c1cc(NCc2cccs2)ncn1 -0.282%
CS(=O)(=O)N1CCC[C@@]2(CCN(c3ccncc3)C2)C1 -34%
COc1ccc(/C=C2\NC(=O)[C@@H]3Cc4ccccc4CN3C2=O)cc1 5.8%
O=C(Nc1ccccc1)N[C@H]1C[C@H](C(=O)O)Nc2cc(Cl)cc(Cl)c21 1.49%
O=C(c1cc(C(F)(F)F)cc(C(F)(F)F)c1)N1CCC[C@@]2(CCN(c3ccccn3)C2)C1 -122%
N#Cc1cc2[nH]c(=O)c(=O)[nH]c2cc1[N+](=O)[O-] 0.579%
NCCCNCCCCN(CCCN)/[N+]([O-])=N/O -13.7%
COc1ccccc1C(=O)N[C@@H]1c2ccccc2C2(CCN(Cc3nc(C(C)C)cs3)CC2)[C@H]1O 12.9%
CC(C)NC(=O)N1CC[C@@]2(CCCN(C(=O)c3cccc(F)c3)C2)C1 17.8%

Potency, active:
CN(C)c1ccc(/C=C/C=C/c2ccnc3ccccc23)cc1 112 µM
Cc1cc2nc3c(=O)[nH]c(=O)nc-3n(C[C@H](O)[C@H](O)[C@H](O)CO)c2cc1C 100 µM
